From the supplement of paper PMC10849652
Of roughly 8,800 targets only a part is listed; those with a hit were picked by preference. About 0.5% of all pairs of compound and target were hits. Unmarked numbers belong to inactive results.

Tests used:
Assay in all cases: log2 fold change, soluble protein after heating vs DMSO (PISA); higher = thermal stabilisation; K562 lysate, 10 uM; active = over 0.2 and 3.5 SD of the protein, either way, in both replicates (recomputed)
erlotinib = compound: C#Cc1cccc(Nc2ncnc3cc(OCCOC)c(OCCOC)cc23)c1 [erlotinib]
How it was run: (§1)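 Thermal stability, expressed as log-two fold change relative to solvent controls, is given from duplicates. Crude K562 extract in PBS pH 7.4 with 1 mM MgCl2, at 1 mg/mL protein, was treated with 10 μM compound for 30 min and heated in aliquots for 3 min across 48°C-58°C. After pooling, adjustment to 0.5% NP-40 at 4°C and centrifugation at 21,000xg for 90 min, supernatant protein was measured by TMTpro 16plex LC-MS/MS with channel sums equalised.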

[1] = compound: C/C(=N\NC(=O)C1=CC(=CC=C1)S(=O)(=O)N2CCOCC2)/C3=C(C=CC(=C3)Cl)O
How it was run: as §1

[2] = compound: C1=CC(=CC=C1C2=NC3=C(N2)C=C(C=C3)C(=O)N)OC4=CC=C(C=C4)Cl
How it was run: as §1

[3] = compound: C1=CC2=C(C=CC(=C2)/C=C\3/C(=O)NC(=NCC4=CC=CS4)S3)N=C1
How it was run: as §1

[4] = compound: C1=CC2=NC=CN=C2C=C1/C=C/3\C(=O)NC(=O)S3
How it was run: as §1

[5] = compound: C1=CC=C(C=C1)C2=NC(=C(N2)C3=CC=NC=C3)C4=CC(=C(C=C4)Cl)O
How it was run: as §1

[6] = compound: C1=CC=C2C(=C1)C3=NNC4=CC=CC(=C43)C2=O
How it was run: as §1

[7] = compound: C1CCN(C1)C(=O)NC2=CC=CC(=C2)NC3=NC=C(C(=N3)NCCC4=CN=CN4)Br
How it was run: as §1

[8] = compound: C1CN(CCC1(CC2=CC=C(C=C2)Cl)N)C3=NC=NC4=C3C=CN4
How it was run: as §1

IRAK-1-4 Inhibitor I = compound: C1COCCN1CCN2C3=CC=CC=C3N=C2NC(=O)C4=CC(=CC=C4)[N+](=O)[O-] [IRAK-1-4 Inhibitor I]
How it was run: as §1

ibrutinib = compound: C=CC(=O)N1CCC[C@@H](n2nc(-c3ccc(Oc4ccccc4)cc3)c3c(N)ncnc32)C1 [ibrutinib]
How it was run: as §1

[9] = compound: CC(=O)c1cnc2ccc(-c3cc(Cl)c(O)c(Cl)c3)nc2c1N[C@H]1CC[C@H](CN(C)C)CC1
How it was run: as §1

ralimetinib = compound: CC(C)(C)Cn1c(N)nc2ccc(-c3[nH]c(C(C)(C)C)nc3-c3ccc(F)cc3)nc21 [ralimetinib]
How it was run: as §1

[10] = compound: CC(C)(O)CC(=O)NCCn1ccc2ncnc(Nc3ccc(Oc4cccc(C(F)(F)F)c4)c(Cl)c3)c21
How it was run: as §1

[11] = compound: CC(C)C1=C2N=C(C=C(N2N=C1)NCC3=CC=CC=C3)NCCCCCCN
How it was run: as §1

[12] = compound: CC1=C(C(CC(=O)N1)C2=CC=C(C=C2)C(F)(F)F)C(=O)NC3=C(C=C4C(=C3)C=NN4)F
How it was run: as §1

[13] = compound: CC1=C(C2=C(C=C1)C(=O)C3=CC=CC=C3N2CCCN)C
How it was run: as §1

[14] = compound: CC1=C(C=C(C=C1)NC(=O)C2=CC(=CC=C2)C(C)(C)C#N)NC3=CC4=C(C=C3)N=CN(C4=O)C
How it was run: as §1

[15] = compound: CC1=C(C=C(C=C1)NC(=O)C2=CC(=CC=C2)N(C)C)NC(=O)C3=CC=C(C=C3)O
How it was run: as §1

[16] = compound: CC1=CC=C(C=C1)SC2=C3C=C(SC3=CN=C2)C(=O)N
How it was run: as §1

Sequence of UniProt Q96LJ8 (Q96LJ8 whole entry, looked up): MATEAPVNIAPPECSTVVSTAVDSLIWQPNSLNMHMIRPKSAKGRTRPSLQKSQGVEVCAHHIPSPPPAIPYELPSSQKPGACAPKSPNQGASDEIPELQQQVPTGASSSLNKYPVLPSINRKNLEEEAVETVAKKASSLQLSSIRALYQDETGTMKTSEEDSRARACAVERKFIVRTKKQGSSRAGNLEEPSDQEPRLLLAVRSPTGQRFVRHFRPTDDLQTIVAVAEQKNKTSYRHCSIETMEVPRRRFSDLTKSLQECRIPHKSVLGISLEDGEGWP
Sequence of UniProt O95271 (O95271 whole entry, looked up): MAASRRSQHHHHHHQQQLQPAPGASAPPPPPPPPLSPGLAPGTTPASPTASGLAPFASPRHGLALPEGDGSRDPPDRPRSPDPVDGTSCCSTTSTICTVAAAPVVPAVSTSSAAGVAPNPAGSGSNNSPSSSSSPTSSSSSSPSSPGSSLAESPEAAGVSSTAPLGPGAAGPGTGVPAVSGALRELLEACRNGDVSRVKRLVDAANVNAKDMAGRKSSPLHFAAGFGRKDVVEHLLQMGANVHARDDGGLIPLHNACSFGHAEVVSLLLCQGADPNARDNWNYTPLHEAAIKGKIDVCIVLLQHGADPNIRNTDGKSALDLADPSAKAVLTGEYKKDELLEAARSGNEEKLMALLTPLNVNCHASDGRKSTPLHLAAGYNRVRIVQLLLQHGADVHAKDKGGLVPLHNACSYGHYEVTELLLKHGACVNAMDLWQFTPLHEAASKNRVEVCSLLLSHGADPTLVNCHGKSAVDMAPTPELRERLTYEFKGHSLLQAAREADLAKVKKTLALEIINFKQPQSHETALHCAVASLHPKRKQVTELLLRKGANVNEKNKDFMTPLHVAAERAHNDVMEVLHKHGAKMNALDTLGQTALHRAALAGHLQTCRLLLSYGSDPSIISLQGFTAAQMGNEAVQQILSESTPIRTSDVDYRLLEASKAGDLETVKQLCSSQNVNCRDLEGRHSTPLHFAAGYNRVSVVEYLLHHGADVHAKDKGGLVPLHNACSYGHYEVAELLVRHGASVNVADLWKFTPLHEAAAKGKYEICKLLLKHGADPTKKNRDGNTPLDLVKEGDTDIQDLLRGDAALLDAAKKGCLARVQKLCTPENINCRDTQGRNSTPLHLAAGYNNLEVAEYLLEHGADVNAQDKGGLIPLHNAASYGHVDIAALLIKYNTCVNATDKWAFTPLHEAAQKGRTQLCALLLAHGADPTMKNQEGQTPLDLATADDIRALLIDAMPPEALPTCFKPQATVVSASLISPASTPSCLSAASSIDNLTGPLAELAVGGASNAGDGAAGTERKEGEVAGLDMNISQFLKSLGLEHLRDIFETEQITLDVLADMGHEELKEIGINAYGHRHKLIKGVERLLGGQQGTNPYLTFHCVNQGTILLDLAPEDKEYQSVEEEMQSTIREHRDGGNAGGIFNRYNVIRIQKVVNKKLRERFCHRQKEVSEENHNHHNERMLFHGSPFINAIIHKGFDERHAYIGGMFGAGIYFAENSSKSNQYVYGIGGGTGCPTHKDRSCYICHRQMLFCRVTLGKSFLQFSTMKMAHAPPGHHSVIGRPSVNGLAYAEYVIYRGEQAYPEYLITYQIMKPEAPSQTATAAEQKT
Sequence of UniProt Q9UPU7 (Q9UPU7 whole entry, looked up): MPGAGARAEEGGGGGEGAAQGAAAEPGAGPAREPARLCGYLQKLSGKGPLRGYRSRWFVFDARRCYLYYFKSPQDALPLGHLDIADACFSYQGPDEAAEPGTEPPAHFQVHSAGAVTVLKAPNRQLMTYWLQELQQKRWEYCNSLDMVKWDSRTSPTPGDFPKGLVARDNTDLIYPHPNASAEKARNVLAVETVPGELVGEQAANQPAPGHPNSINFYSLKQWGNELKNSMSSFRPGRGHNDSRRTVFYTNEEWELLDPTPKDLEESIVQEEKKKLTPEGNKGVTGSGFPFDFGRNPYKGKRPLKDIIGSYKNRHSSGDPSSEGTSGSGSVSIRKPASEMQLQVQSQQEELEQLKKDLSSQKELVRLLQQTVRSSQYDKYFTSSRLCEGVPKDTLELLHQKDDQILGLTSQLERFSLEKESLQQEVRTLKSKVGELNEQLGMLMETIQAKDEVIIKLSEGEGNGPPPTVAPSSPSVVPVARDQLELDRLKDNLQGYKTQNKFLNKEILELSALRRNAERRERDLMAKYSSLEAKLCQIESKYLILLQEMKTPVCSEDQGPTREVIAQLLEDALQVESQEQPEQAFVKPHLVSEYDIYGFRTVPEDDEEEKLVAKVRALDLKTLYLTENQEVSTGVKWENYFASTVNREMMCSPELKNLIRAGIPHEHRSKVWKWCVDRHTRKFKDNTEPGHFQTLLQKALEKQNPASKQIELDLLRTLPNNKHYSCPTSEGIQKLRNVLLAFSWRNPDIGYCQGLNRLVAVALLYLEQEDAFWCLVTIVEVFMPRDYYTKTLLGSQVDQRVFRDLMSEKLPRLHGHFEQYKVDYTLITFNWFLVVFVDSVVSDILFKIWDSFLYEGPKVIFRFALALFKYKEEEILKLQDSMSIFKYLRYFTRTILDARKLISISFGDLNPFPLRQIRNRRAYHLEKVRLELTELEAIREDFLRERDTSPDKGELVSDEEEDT
Sequence of UniProt Q9BZL1 (Q9BZL1 whole entry, looked up): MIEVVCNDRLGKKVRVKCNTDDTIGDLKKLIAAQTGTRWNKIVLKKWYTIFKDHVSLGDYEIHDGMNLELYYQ
Sequence of UniProt Q12800 (Q12800 whole entry, looked up): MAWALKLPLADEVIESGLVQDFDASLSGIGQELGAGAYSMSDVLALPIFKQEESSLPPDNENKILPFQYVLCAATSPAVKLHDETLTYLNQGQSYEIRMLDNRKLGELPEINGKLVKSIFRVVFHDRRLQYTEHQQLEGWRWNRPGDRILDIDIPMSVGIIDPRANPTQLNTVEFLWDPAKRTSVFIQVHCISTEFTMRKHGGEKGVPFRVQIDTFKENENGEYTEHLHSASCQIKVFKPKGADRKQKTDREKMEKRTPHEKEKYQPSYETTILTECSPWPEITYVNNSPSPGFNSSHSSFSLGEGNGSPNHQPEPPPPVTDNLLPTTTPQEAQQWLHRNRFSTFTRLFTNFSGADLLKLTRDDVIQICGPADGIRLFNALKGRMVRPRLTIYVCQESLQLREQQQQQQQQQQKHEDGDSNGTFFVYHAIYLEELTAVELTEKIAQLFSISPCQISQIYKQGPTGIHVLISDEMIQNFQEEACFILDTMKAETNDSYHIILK
Sequence of UniProt Q9UGJ1 (Q9UGJ1 whole entry, looked up): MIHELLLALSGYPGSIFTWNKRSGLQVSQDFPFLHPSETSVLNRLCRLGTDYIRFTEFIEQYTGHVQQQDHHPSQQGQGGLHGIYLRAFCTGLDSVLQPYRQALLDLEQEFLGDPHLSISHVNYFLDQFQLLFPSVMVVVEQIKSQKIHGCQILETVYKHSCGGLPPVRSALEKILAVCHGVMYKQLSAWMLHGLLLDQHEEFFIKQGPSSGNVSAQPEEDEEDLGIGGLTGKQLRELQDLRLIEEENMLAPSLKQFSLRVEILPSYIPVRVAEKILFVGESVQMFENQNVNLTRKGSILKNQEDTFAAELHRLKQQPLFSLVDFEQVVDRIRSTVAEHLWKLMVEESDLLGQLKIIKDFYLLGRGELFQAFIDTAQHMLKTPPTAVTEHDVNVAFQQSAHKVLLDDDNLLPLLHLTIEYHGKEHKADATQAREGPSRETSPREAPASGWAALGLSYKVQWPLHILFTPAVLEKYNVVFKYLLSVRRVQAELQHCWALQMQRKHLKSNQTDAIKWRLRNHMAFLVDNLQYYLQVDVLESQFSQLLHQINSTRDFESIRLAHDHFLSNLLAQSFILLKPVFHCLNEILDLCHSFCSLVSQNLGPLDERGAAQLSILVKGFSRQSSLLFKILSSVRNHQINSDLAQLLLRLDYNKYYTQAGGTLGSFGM
Sequence of UniProt Q9NZI7 (Q9NZI7 whole entry, looked up): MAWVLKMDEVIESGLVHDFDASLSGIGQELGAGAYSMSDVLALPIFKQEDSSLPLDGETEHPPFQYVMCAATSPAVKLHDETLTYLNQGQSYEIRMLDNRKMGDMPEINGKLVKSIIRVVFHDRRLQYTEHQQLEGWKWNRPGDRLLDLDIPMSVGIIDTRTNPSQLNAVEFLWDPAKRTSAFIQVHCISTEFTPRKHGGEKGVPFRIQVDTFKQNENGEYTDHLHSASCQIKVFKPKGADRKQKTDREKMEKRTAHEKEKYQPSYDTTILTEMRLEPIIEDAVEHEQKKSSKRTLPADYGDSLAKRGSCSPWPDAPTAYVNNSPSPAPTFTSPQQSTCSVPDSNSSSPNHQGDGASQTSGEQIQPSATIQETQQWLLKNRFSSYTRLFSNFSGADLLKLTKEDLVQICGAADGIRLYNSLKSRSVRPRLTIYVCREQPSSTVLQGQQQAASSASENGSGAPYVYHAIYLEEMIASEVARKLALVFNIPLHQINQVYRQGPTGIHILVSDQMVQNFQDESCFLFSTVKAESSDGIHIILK
Sequence of UniProt P10646 (P10646 whole entry, looked up): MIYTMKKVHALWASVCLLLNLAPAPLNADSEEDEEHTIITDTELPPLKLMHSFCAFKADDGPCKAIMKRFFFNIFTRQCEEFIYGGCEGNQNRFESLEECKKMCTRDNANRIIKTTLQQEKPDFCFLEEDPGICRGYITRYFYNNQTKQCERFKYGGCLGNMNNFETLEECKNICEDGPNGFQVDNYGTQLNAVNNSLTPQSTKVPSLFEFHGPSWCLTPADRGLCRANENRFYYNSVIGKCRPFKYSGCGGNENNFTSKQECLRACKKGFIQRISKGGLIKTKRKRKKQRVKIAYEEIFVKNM
Sequence of UniProt Q14CS0 (Q14CS0 whole entry, looked up): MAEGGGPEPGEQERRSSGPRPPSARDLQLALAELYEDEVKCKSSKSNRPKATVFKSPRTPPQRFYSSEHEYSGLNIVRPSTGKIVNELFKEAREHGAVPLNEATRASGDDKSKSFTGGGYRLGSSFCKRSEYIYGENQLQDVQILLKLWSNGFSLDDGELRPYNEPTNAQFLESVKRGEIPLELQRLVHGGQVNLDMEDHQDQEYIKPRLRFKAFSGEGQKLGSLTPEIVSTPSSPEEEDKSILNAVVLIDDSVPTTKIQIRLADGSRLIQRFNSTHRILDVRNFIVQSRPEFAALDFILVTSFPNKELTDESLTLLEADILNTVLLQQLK

Target | log2 fold change (erlotinib) | log2 fold change [1] | log2 fold change [2] | log2 fold change [3] | log2 fold change [4] | log2 fold change [5] | log2 fold change [6] | log2 fold change [7] | log2 fold change [8] | log2 fold change (IRAK-1-4 Inhibitor I) | log2 fold change (ibrutinib) | log2 fold change [9] | log2 fold change (ralimetinib) | log2 fold change [10] | log2 fold change [11] | log2 fold change [12] | log2 fold change [13] | log2 fold change [14] | log2 fold change [15] | log2 fold change [16]
TRIM23 (UniProt P36406) | -0.044 | -0.022 | 0.037 | 0.014 | 0.034 | 0.493 | -0.011 | -0.017 | 0.105 | 0.183 | -0.031 | 0.061 | -0.102 | -0.085 | -0.056 | 0.026 | -0.065 | 0.099 | -0.22 | -0.022
TUBB6 (UniProt K7ES63) | -0.19 | 0.058 | -0.06 | 0.047 | -0.01 | -0.154 | -0.029 | -0.19 | -0.22 | 0.048 | -0.005 | 0.076 | 0.094 | -0.07 | 0.132 | -0.061 |  | -0.005 | 0.027 | -0.098
TPD52L2 isoform 7 (UniProt O43399) | -0.044 | -0.028 | 0.085 | 0.015 | 0 | 0.017 | 0.036 | 0.029 | -0.004 | -0.031 | -0.016 | 0.017 | -0.013 | 0.01 | -0.013 | 0.023 | -0.024 | 0.007 | -0.006 | -0.001
UBXN10 (UniProt Q96LJ8) | 0.064 | 0.026 | 0.057 | -0.089 | -0.072 | 0.027 | 0.018 | -0.012 | 0.041 | 0.03 | 0.016 | 0.044 | 0.002 | -0.012 | 0.014 |  | 0.012 | -0.001 | 0.069 | -0.015
TFPI (UniProt P10646) | -0.069 | 0.093 | 0.011 | 0.089 | -0.141 | -0.02 | -0.232 | -0.096 | 0.065 | 0.003 | 0.024 | 0.035 | 0.046 | -0.003 | -0.011 | -0.042 |  | 0.021 | -0.027 | 0.073
TUBGCP4 (UniProt Q9UGJ1) | -0.017 | -0.017 | -0.007 | 0.015 | -0.018 | -0.01 | -0.028 | 0.133 | 0.045 | 0.052 | 0 | -0.051 | 0.052 | -0.037 | 0 | 0.021 | -0.048 | -0.002 | 0.05 | 0.043
TBC1D20 isoform 3 (UniProt Q96BZ9) | -0.073 | 0.142 | -0.113 | 0.043 | 0.117 | -0.038 | -0.018 | 0.033 | 0.023 | 0.132 | 0.078 | -0.016 | 0.001 | -0.14 | -0.082 |  | 0.05 | -0.171 | 0.019 | -0.005
TNKS (UniProt O95271) | 0.064 | -0.024 | -0.036 | -0.005 |  | 0.052 | -0.01 | -0.061 | -0.02 | -0.073 |  | 0.038 | -0.04 | 0.022 | -0.045 | -0.001 | -0.076 | 0.004 | 0.006 | 0.124
TXNIP (UniProt Q9H3M7) | 0.036 | -0.165 | -0.057 | -0.045 | -0.001 | -0.003 | 0.048 | -0.042 | 0.017 | 0.041 | -0.009 |  | 0.007 | -0.02 | -0.053 | 0.011 | -0.036 | 0.037 | 0.016 | 
TBC1D2B (UniProt Q9UPU7) | -0.005 | -0.028 | 0.098 | 0.03 | -0.053 | 0.042 | -0.111 | -0.031 | -0.024 | -0.075 | 0.075 | -0.017 | 0.008 | 0.003 | -0.054 | 0.058 | 0.006 | -0.03 | 0.031 | 0.025
UBP1 (UniProt Q9NZI7) | 0.018 | -0.109 | -0.095 | 0.048 | 0.016 | 0.01 | 0.032 | -0.034 | -0.017 | 0.029 | -0.006 | 0.056 | 0.024 | -0.004 | 0.048 | -0.028 | 0.047 | 0.03 | -0.037 | 0.004
UGDH (UniProt O60701) | 0.002 | 0.046 | -0.02 | -0.009 | 0.02 | -0.041 | -0.051 | -0.004 | -0.052 | -0.053 | 0.02 | 0.02 | 0.085 | -0.004 | -0.004 | 0.019 | 0.215 (active) | -0.037 | 0.058 | 0.031
UBXN2B (UniProt Q14CS0) | -0.008 | -0.079 | 0.073 | -0.045 | -0.01 | -0.062 | 0.149 | -0.04 | -0.046 | -0.028 | 0.108 | 0.19 | 0.087 | -0.075 | 0.002 | -0.189 | -0.192 |  | 0.022 | -0.011
TFIP11 (UniProt Q9UBB9) | -0.026 | -0.099 | -0.082 | -0.025 | -0.027 | 0.023 | -0.036 | -0.008 | 0.074 | -0.016 | 0.059 | 0.001 | 0.023 | 0.008 | -0.022 | 0 | -0.034 | 0.016 | 0.031 | -0.003
TFCP2 (UniProt Q12800) | -0.035 | 0.08 | -0.115 | 0.01 | -0.042 | -0.007 | -0.02 | -0.038 | -0.044 | 0.035 | -0.055 | 0.054 | 0.032 | -0.028 | 0.051 | -0.026 | 0 | 0.059 | -0.02 | 0.026
UBL5 (UniProt Q9BZL1) | 0 | 0.002 | -0.02 | 0.011 | -0.079 | 0 | 0.049 | 0.029 | 0.004 | -0.062 | 0.052 |  | -0.029 | 0.04 | -0.003 | -0.056 | 0.032 | 0.038 | 0.037 | 
